Structures are written as SMILES. The source made the active and inactive calls.

The test in a line: basal 3T3-L1 adipocyte mitochondrial potential changes, profiling panel, cell-based, JC-1 fluorescence, 3T3-L1 adipocytes, 24 h, 100 nL compound (AID 1168). Further: test concentration not given here. As to conditions: JC-1 mitochondrial fluorescence, higher = more signal, called active from +8 up or from −8 down.
Turning to `CCCC[C@@H](O)C1=C(COC)Cn2c(=O)n(-c3ccccc3)c(=O)n2[C@H]1CO`, the z-score was -0.301 (inactive).
Consider `CCN(CC)c1ccc(N2CC=CC34O[C@@H]5C=CCOC(=O)[C@@H]5[C@H]3C(=O)N(CCCO)[C@@H]4C2=O)cc1` (stereo not given in full), for which the z-score is 0.604 (inactive).
As for `COCCOC(=O)N1C(=O)[C@@]2(c3cc(C#CCC(C(=O)OC)C(=O)OC)ccc31)[C@H](c1ccc(OCCO)cc1)N1[C@H](c3ccccc3)[C@H](c3ccccc3)OC(=O)[C@H]1[C@@H]2C(=O)N1CCCCCCC1`, the figure is -2.24 (inactive); as for `CCOC(=O)C1=CC[C@@H](c2ccc(F)cc2)N(S(=O)(=O)c2ccc(C)cc2)[C@H]1c1ccc([N+](=O)[O-])cc1`, -0.754 (inactive); as for `COC(=O)c1c(CC[C@@H](CO)NC(=O)N[C@@H](Cc2ccccc2)Cn2cc(-c3cncn3C)nn2)oc(C(C)=O)c1C(=O)OC`, 0.724 (inactive).
The result for `O=C(NCCO)C1=C[C@H](Oc2ccccc2I)[C@@H](O)[C@H](NCc2ccc(F)cc2)C1` reads 0.471 (inactive).
As for `CCCCN1CC=CC23O[C@@H]4/C=C\CCC(C)OC(=O)C4[C@H]2C(=O)N(C(C)CO)[C@@H]3C1=O` (stereo not given in full), the z-score is -0.382 (inactive).
The result for `CC(C)C[C@@H]1NC(=O)C([C@@H](C)OCc2ccccc2)NC(=O)[C@@]23C(=O)N[C@@H](Cc4ccccc4)C2[C@H](C)[C@@]2(C)O[C@H]2C3/C=C/CC/C=C/CNC1=O` (stereo not given in full) reads 0.17 (inactive); that for `COCCOC(=O)N1C(=O)[C@@]2(c3cc(C#CCCO)ccc31)[C@H](C(=O)N1CCc3cc(OC)c(OC)cc3C1)[C@H]1C(=O)O[C@H](c3ccccc3)[C@H](c3ccccc3)N1[C@@H]2c1ccccc1OCCO`, 1.58 (inactive).
The result for `COc1ccc([Si](C)(C)[C@H]2[C@H](CC(=O)N3Cc4ccccc4C[C@H]3CO)O[C@@]3(C(=O)N(Cc4cccc(N5C(=O)c6cccc7cccc5c67)c4)c4ccccc43)[C@@H]2C)cc1` reads 0.611 (inactive); that for `CN1C(=O)C2C(C1=O)C1C=C(c3ccc(CO)cc3)C2C(c2cccs2)N1C` (stereo not given), -0.42 (inactive).
The result for `CC(C)CNC(=O)[C@@]1(C)c2ccccc2C(=O)N(Cc2cc(F)cc(C(F)(F)F)c2)[C@H]1c1ccc(CO)cc1` reads -0.175 (inactive).
In the case of `COc1ccc([Si](C)(C)[C@H]2[C@H](CCO)O[C@@]3(C(=O)N(Cc4ccc(N5CCOC5=O)cc4)c4ccccc43)[C@@H]2C)cc1`, the z-score is 1.82 (inactive).
The result for `CCCC=C(CCC)[C@@H](NC(=O)c1ccco1)c1ccc(C(=O)OC)cc1` reads -0.458 (inactive); that for `CO[C@H]1O[C@H](CO)[C@@H](OC(=O)Nc2ccc(C(F)(F)F)cc2)[C@H](OC(=O)Nc2ccccc2-c2ccccc2)[C@@H]1OC(=O)Nc1ccccc1-c1ccccc1`, 0.688 (inactive); that for `CC[C@H](C)C(=O)O[C@H]1CC[C@]2(C)C3=C(CCC2C1(C)C)[C@]1(C)CC[C@H]([C@H](C)CCCC(C)C)[C@@]1(C)CC3` (stereo not given in full), -0.959 (inactive).
As for `COCCn1c(C(=O)N2CCCC2)cc2c1C[C@H]1CN(C(=O)c3ccccc3)[C@@](Cc3ccccc3)(C(=O)OC)[C@@H]21`, the figure is -0.416 (inactive).
Turning to `C[C@]1(C(=O)NCC(F)(F)F)c2ccccc2C(=O)N(Cc2ccc(OC(F)(F)F)cc2)[C@H]1c1ccc(CO)cc1`, the z-score was -0.235 (inactive).
As for `CN(C)CCCNC(=O)[C@@H]1c2ccccc2C(=O)N(C2Cc3ccccc3C2)[C@H]1c1ccc(CO)cc1`, the figure is 0.571 (inactive); as for `Cc1c(NC(=O)/C(C#N)=C/c2ccc(Cl)cc2)c(=O)n(-c2ccccc2)n1C`, 0.585 (inactive).
As for `C=CCC(OC(C)=O)[C@@H]1[C@@H](N(Cc2ccc(-c3ccccc3)cc2)C(=O)c2cccc3ccccc23)c2cc(OCCCO)ccc2N1C(=O)c1ccc2ccccc2c1` (stereo not given in full), the z-score was -1.3 (inactive).
The result for `COCCOC(=O)N1C(=O)[C@@]2(c3ccccc31)[C@H](c1ccc(OCCO)cc1)N1[C@H](c3ccccc3)[C@H](c3ccccc3)OC(=O)[C@H]1[C@@H]2C(=O)N1CCN(c2ncccn2)CC1` reads 0.358 (inactive); that for `C=C(/C(=C/C[C@@H](OC(C)=O)c1ccccc1OCCO)c1cc(C(=O)OC)ccc1OC)C(C)C`, 0.118 (inactive); that for `CCCC[C@H]1OB(O)C[C@H]2C1=C(COC)C[C@H]1C(=O)C=CC(=O)[C@H]12`, -1.46 (inactive).
As for `COc1ccc(NC(=O)O[C@H]2[C@H](OC(=O)Nc3ccc4c(c3)OCO4)[C@H](OC(=O)Nc3ccc4c(c3)OCO4)[C@@H](OC)O[C@@H]2CO)cc1`, the figure is -0.213 (inactive).

The record behind these values is PubChem BioAssay.
